TGFb SMAD3 inh: inhibitors of TGF-b signaling; HepG2 CAGA-GFP TGF-b/SMAD3 reporter, GFP fluorescence, 18 h; TGF-beta stimulated, 500 pg/mL final; Potency, µM (titrated, usually from 46.1 µM), for inactives: top-dose activity, negative = inhibition, hits mostly inhibitors; 410,000 compounds, 1.2% hits; AID 588855; further: potency means the concentration at half of the fitted maximal effect; on the % scale 0 is the no-effect control and ±100 the full control effect; nearly all actives have a fitted effect of over 65% in size
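Using HEPG2 CAGA-GFP reporter cells at 1000 cells/well, we pinned test compounds, stimulated with recombinant TGF-beta (500 pg/mL final) and measured total well GFP after 18 h.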
IL1B secr inh: inhibitors of inflammasome signaling (IL-1 beta secretion); THP-1 LPS/ATP IL-1B secretion, AlphaLISA, 16 h; stronger effect = lower value; activity change, % at 57.5 µM; 360,000 compounds, 4.7% hits; AID 743279; in the data active means activity change below about -50%; inconclusive means mostly about -30% to -49%; further: on the % scale 0 is the no-effect control and ±100 the full control effect
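Secreted IL-1B measured by AlphaLISA bead assay after 16 h compound exposure of THP-1 cells; compounds (final up to 57.5 uM) added 1 h before LPS (250 ng/mL) and ATP (1.25 mM) stimulation; lower signal means less secretion.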
HepG2 tox: counter-screen for TGF-b inhibitors: cytotoxicity in HepG2 cells; HepG2 CAGA-GFP viability, ATP luminescence, 18 h; Potency, µM (doses to about 46.1 µM), inactives show top-dose activity change, negative = cytotoxicity, most hits filed as cytotoxic; AID 588856; 410,000 compounds, 0.76% hits; further: potency means the concentration at half of the fitted maximal effect
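CellTiter-Glo luminescence gave cytotoxicity after 18 hours at 37 degrees C. The cells were HepG2 CAGA-GFP in 1% FBS DMEM, stimulated with 500 pg/mL TGF-beta after compound addition. %Activity was normalised to no-cell wells (complete cell-killing) and DMSO (no toxicity), and curves were fitted and classified.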
S-ASM inh: blocks human secretory acid sphingomyelinase; P17405; placental ASM, HMU-PC fluorogenic substrate, 60 min; Potency, µM (top dose mostly 57.5 µM), without a hit: at the top dose activity change, negative = inhibition, hits mostly inhibitors; 340,000 compounds, 0.006% hits; AID 504937; further: potency means the concentration at half of the fitted maximal effect
Target sequence (P17405 47-631 limits assumed): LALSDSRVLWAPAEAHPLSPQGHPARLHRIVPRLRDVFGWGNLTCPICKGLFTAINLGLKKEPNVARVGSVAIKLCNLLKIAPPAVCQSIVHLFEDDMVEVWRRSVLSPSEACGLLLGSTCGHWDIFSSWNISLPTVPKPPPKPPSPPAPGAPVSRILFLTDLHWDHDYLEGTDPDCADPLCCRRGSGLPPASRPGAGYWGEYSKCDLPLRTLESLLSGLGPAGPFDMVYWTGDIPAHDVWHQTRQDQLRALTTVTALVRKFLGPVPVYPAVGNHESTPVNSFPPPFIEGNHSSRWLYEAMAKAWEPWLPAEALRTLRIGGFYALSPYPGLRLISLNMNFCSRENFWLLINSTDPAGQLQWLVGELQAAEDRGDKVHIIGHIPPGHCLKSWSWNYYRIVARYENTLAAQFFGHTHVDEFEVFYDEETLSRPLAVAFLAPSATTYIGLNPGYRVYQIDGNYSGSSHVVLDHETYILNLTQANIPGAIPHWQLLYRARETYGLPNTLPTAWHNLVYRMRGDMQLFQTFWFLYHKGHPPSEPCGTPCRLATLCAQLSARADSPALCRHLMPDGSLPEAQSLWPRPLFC
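Steps: dispense placental human ASM, pin compound, wait 10 min at room temperature, add HMU-PC0 substrate at 9 uM final, incubate 60 min at 37 °C, add stop solution raising pH to 10, read fluorescence.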
TDP1 cell CPT: growth inhibition of DT40 Tdp1-/-;hTDP1 cells with camptothecin (screen for TDP1 inhibitors). chicken DT40 Tdp1-/-;hTDP1 cells + 20 nM CPT, ATP luminescence, 48 h. Potency, µM (highest dose often 46.2 µM), inactives show top-dose activity change, negative = growth inhibition, usual class: inhibitors. 420,000 compounds, 12% hits. AID 686979; further: potency means the concentration at half of the fitted maximal effect; on the % scale 0 is the no-effect control and ±100 the full control effect; nearly all actives have a fitted effect of over 55% in size
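Chicken DT40 Tdp1-/- cells complemented with human TDP1, 400 cells/well, exposed to compounds plus 20 nM camptothecin for at least 48 h at 37 C; viability read as ATP content by CellTiter-Glo luminescence.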
TDP1 cell noCPT: qHTS for Inhibitors of human tyrosyl-DNA phosphodiesterase 1 (TDP1): qHTS in cells in absence of CPT. DT40 Tdp1-/- hTDP1 cells, no CPT, ATP luminescence, 48 h. Potency, µM (doses to about 46.2 µM), for the others: top-dose activity change, negative = growth inhibition, actives largely listed as inhibitors. 420,000 compounds, 15% hits; further: potency means the concentration at half of the fitted maximal effect; on the % scale 0 is the no-effect control and ±100 the full control effect; nearly all actives have a fitted effect of over 55% in size
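No-CPT arm: Tdp1-/-;hTDP1 DT40 cells (400/well) plus compounds, incubated ≥48 hr at 37 °C. Readout CellTiter-Glo luminescence.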
* = called active by the depositor; ! = a repeat was not active. Rows were chosen to be rich in hits. Some 19% of all compounds tested hit in one or more screens of this group. Unless noted, the call rests on the fitted dose curve; in most records, active means well fitted curve in the direction sought with a large enough effect; inconclusive means small, poorly fitted or top-dose-only effect, or another doubt; inactive means no such curve, though single readings can be large; an effect the other way counts as inactive or inconclusive.

How did COc1ccc(NC(=O)c2c(Cl)n(C)c3ccccc23)cc1 do in these assays?
TGFb SMAD3 inh: 10%; IL1B secr inh: 18; HepG2 tox: -14%; S-ASM inh: -11%; TDP1 cell CPT: 8.2µM*; TDP1 cell noCPT: 8.2µM*

Results for Cc1ccc(S(=O)(=O)NC2=C(N3CCN(c4ccccc4F)CC3)C(=O)c3ccccc3C2=O)cc1 ?
TGFb SMAD3 inh: -22%; IL1B secr inh: -64*!; HepG2 tox: 9%; S-ASM inh: -10%; TDP1 cell CPT: 23µM*; TDP1 cell noCPT: inconclusive

What do the screens show for `Cn1cc(-c2coc3c(C(=O)NCc4cccnc4)cccc23)cn1`?
TGFb SMAD3 inh: 0%; IL1B secr inh: -4; HepG2 tox: 1%; TDP1 cell CPT: inconclusive; TDP1 cell noCPT: 23µM*

How did COc1cccc(NC(=O)[C@H](CC(C)C)NC(=O)N2CCn3c2nc2ccccc23)c1 do in these assays?
TGFb SMAD3 inh: inconclusive; IL1B secr inh: -5; HepG2 tox: -7%; S-ASM inh: -20%; TDP1 cell CPT: inconclusive; TDP1 cell noCPT: inconclusive

What do the screens show for `COc1ccc(N(C(=O)c2ccco2)S(=O)(=O)c2ccccc2)cc1`?
TGFb SMAD3 inh: 18%; IL1B secr inh: 5; HepG2 tox: 1%; S-ASM inh: -3%; TDP1 cell CPT: -8%; TDP1 cell noCPT: -17%

Results for CC(=O)NC(Cc1cccc(C)c1)C(=O)NC1CCN(C(=O)NCc2ccccc2)CC1 (stereo not given) ?
TGFb SMAD3 inh: 2%; IL1B secr inh: 11; HepG2 tox: 14%; S-ASM inh: -23%; TDP1 cell CPT: 5%; TDP1 cell noCPT: -18%

Results for Cc1ccc(OC(C)C(=O)N(C)c2ccccc2)c([N+](=O)[O-])n1 (stereo not given) ?
TGFb SMAD3 inh: 2%; IL1B secr inh: 42; HepG2 tox: -14%; S-ASM inh: 0%; TDP1 cell CPT: 15%; TDP1 cell noCPT: 11%

What do the screens show for `C[C@H](CO)N1C[C@H](C)[C@@H](CN(C)C(=O)Nc2ccc(C(F)(F)F)cc2)Oc2ccc(NC(=O)CCC(F)(F)F)cc2C1=O`?
TGFb SMAD3 inh: -19%; IL1B secr inh: -18; HepG2 tox: -5%; S-ASM inh: -3%; TDP1 cell CPT: -25%; TDP1 cell noCPT: -4%

How did CCCOc1cccc(C(=O)Nc2cccc(-c3nc4ncccc4o3)c2C)c1 do in these assays?
TGFb SMAD3 inh: 5%; HepG2 tox: 3%

What do the screens show for `CCCc1ccc(-c2csc(NC(=O)C3=COCCO3)n2)cc1`?
TGFb SMAD3 inh: -24%; IL1B secr inh: 26; HepG2 tox: 5%; S-ASM inh: inconclusive; TDP1 cell CPT: -25%; TDP1 cell noCPT: inconclusive

What do the screens show for `COc1ccc(NC(=O)C(CC(=O)O)C(C)c2ccccc2)cc1` (stereo not given)?
TGFb SMAD3 inh: 3%; IL1B secr inh: 45; HepG2 tox: 10%; S-ASM inh: 0%; TDP1 cell CPT: 16µM*; TDP1 cell noCPT: inconclusive

What do the screens show for `CCOC(=O)c1ccc(NC(=S)N(CCCN2CCN(CC)CC2)Cc2cccs2)cc1`?
TGFb SMAD3 inh: -17%; IL1B secr inh: -1; HepG2 tox: -24%; S-ASM inh: -3%; TDP1 cell CPT: inconclusive; TDP1 cell noCPT: 18µM*

What do the screens show for `CCOc1cccc(-c2cc(C(=O)Nc3ccon3)c3ccccc3n2)c1`?
TGFb SMAD3 inh: 2%; IL1B secr inh: -11; HepG2 tox: -7%; S-ASM inh: -8%; TDP1 cell CPT: inconclusive; TDP1 cell noCPT: 9.2µM*

Results for CC(=O)C1CCC2C3CCC4CC(=O)CCC4(C)C3C(C)(O)CC12C (stereo not given) ?
TGFb SMAD3 inh: 21%; IL1B secr inh: 17; HepG2 tox: -5%; S-ASM inh: 3%; TDP1 cell CPT: -4%; TDP1 cell noCPT: inconclusive

How did O=C(/C=C/c1ccc([N+](=O)[O-])cc1)c1ccco1 do in these assays?
TGFb SMAD3 inh: inconclusive; IL1B secr inh: 0; HepG2 tox: -15%; S-ASM inh: -1%; TDP1 cell CPT: inconclusive; TDP1 cell noCPT: inconclusive

What do the screens show for `CN(Cc1ccccc1)/[N+]([O-])=N/Oc1ccc([N+](=O)[O-])cc1[N+](=O)[O-]`?
TGFb SMAD3 inh: inconclusive; HepG2 tox: -95%

How did Cc1cc(C)nc(SCC(=O)NC2=NN=C(c3ccc(Br)cc3)CS2)n1 do in these assays?
TGFb SMAD3 inh: -2%; IL1B secr inh: -83*; HepG2 tox: -15%; S-ASM inh: -11%; TDP1 cell CPT: 13µM*; TDP1 cell noCPT: 13µM*

How did CC(Sc1nc2ccccc2s1)C(=O)NC1CCCc2ccccc21 (stereo not given) do in these assays?
TGFb SMAD3 inh: -14%; IL1B secr inh: inconclusive; HepG2 tox: 9%; S-ASM inh: -4%; TDP1 cell CPT: inconclusive; TDP1 cell noCPT: 23µM*

Results for CCOc1ccc(C(C(=O)NC2CCCCC2)N(CCOC)C(=O)c2snc(C(N)=O)c2N)cc1 (stereo not given) ?
TGFb SMAD3 inh: 0%; IL1B secr inh: 8; HepG2 tox: -9%; S-ASM inh: 99%; TDP1 cell CPT: 24%; TDP1 cell noCPT: -14%

What do the screens show for `COc1ccc(C(C(=O)NC2CCCCC2)N(Cc2ccco2)C(=O)c2snc(C(N)=O)c2N)cc1` (stereo not given)?
TGFb SMAD3 inh: -25%; IL1B secr inh: -68*; HepG2 tox: -25%; S-ASM inh: 223%; TDP1 cell CPT: inconclusive; TDP1 cell noCPT: inconclusive

Results for CC(C)(CN1CCN(Cc2ccccc2)CC1)NS(=O)(=O)c1ccc(Cl)cc1 ?
TGFb SMAD3 inh: inconclusive; IL1B secr inh: -25; HepG2 tox: -48%; S-ASM inh: 6%; TDP1 cell CPT: 16µM*; TDP1 cell noCPT: 18µM*

What do the screens show for `COC1=CC(=O)C=C(OC)C1=O`?
TGFb SMAD3 inh: inconclusive; IL1B secr inh: -107*; HepG2 tox: -118%; S-ASM inh: -5%; TDP1 cell CPT: 0.65µM*; TDP1 cell noCPT: 0.82µM*

Results for COc1ccc(S(=O)(=O)Nc2cccc3c2O[C@H](CN(C)Cc2ccccc2)[C@@H](C)CN([C@H](C)CO)C3=O)cc1 ?
TGFb SMAD3 inh: -3%; IL1B secr inh: -5; HepG2 tox: 2%; S-ASM inh: -2%; TDP1 cell CPT: inconclusive; TDP1 cell noCPT: inconclusive

What do the screens show for `COc1cc(/C=N/NC(=O)c2cncc(Br)c2)cc([N+](=O)[O-])c1O`?
TGFb SMAD3 inh: 6%; IL1B secr inh: 56; HepG2 tox: -6%; S-ASM inh: -1%; TDP1 cell CPT: inconclusive; TDP1 cell noCPT: inconclusive

Results for CCOc1ccc(NC(=O)C2CCN(S(=O)(=O)CC)CC2)cc1 ?
TGFb SMAD3 inh: -21%; IL1B secr inh: 21; HepG2 tox: -20%; S-ASM inh: 7%; TDP1 cell CPT: -4%; TDP1 cell noCPT: 21%

Screening results (PubChem)
